MITF inh – inhibitors of MITF; TRPM1 promoter luciferase, luminescence, 24 h; inhibition, % (concentration not given with the values); 37,000 compounds, 0.28% hits; AID 2240; in the data active = inhibition above about 85%;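 note: human melanocyte line stably carrying TRPM1 promoter luciferase reporter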
Hedgehog inh – blocks Sonic Hedgehog signaling; Shh-LIGHT2 Gli-luciferase reporter, 30 h; inhibition, % (test concentration not listed); 22,000 compounds, 2.1% hits; AID 2313;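 active = mean inhibition across valid replicates above about 65%, limit read from the data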;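 note: pathway switched on by Shh-conditioned medium diluted 1 in 25 in low serum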
PD-1 reverse act – activators reversing PD-1 mediated T-cell inhibition; activation, % (test concentration not listed); 29,000 tested, under 10 active; AID 2316; primary human CD4 T cells, PD-L1 beads, CellTiter-Glo 96 h; call rule not given here;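 note: 0% = median vehicle wells and 100% = positive control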
NOMO-1 viab – STK33 inhibitor candidate reducing NOMO-1 cell viability; NOMO-1 AML viability, CellTiter-Glo luminescence, 72 h; inhibition, % (test concentration not listed); 37,000 compounds, 7.5% hits; AID 2330; in the data active = inhibition above about 80%
* marks the source's active call; other numbers are inactive results; · = not tested or not shown. This is a sample that favours compounds with a hit; in the whole collection about 7.9% have one here.

SMILES	MITF inh	Hedgehog inh	PD-1 reverse act	NOMO-1 viab
COc1ccc(C[C@H](N)C(=O)N[C@H]2[C@@H](O)[C@H](n3cnc4c(N(C)C)ncnc43)O[C@@H]2CO)cc1	102*	85*	·	120*
Cc1sc2ncn(CC(=O)Nc3cccc(Cl)c3C)c(=O)c2c1-c1ccccc1	21	·	·	39
C[C@H]1CN([C@@H](C)CO)C(=O)c2cc(NC(=O)Nc3ccc(F)cc3)ccc2O[C@@H]1CN(C)C(=O)Nc1ccc(C(F)(F)F)cc1	14	-32	0	29
O=S(=O)(CCc1ccncc1)c1ccccc1	19	-17	0	-4
N#C/C(=C(\O)c1ccc(C(=O)c2ccccc2)cc1)c1nc2ccccc2s1	31	96*	0	35
Cc1cc(C(=O)Nc2cccc3c2O[C@H](CN(C)Cc2ccc(Oc4ccccc4)cc2)[C@@H](C)CN([C@@H](C)CO)C3=O)n(C)n1	45	77*	-2	70
Cc1cccc(NC(=O)c2ccccc2NC(=O)COc2cccc([N+](=O)[O-])c2)c1C	0	·	-8	105*
C[C@H]1CN([C@@H](C)CO)C(=O)Cc2cc(NC(=O)Nc3ccc4c(c3)OCO4)ccc2O[C@H]1CN(C)S(=O)(=O)c1ccc(F)cc1	24	-51	·	128*
C=C1C(=O)O[C@H]2C1[C@H](OC(=O)/C(=C/CO)COC(=O)/C(C)=C/CO)CC(=C)[C@@H]1CC(=O)[C@@H](C)[C@@H]12 (stereo partly specified)	12	16	-6	108*
O=S(=O)(NCC(O)Cn1c2ccc(Cl)cc2c2cc(Cl)ccc21)c1ccccc1 (stereo unspecified)	5	·	·	113*
C[C@H]1CN([C@@H](C)CO)C(=O)c2cc(NC(=O)Nc3ccc(F)cc3)ccc2O[C@H]1CN(C)Cc1ccc(Oc2ccccc2)cc1	-2	·	-1	22
C[C@@H]1CN([C@H](C)CO)C(=O)c2cccc(NS(=O)(=O)c3ccccc3)c2O[C@H]1CN(C)Cc1ccc(C(=O)Nc2ccccc2N)cc1	-20	·	1	58
C[C@@H]1CN([C@H](C)CO)C(=O)Cc2cc(NS(C)(=O)=O)ccc2O[C@@H]1CN(C)Cc1ccc(C(=O)Nc2ccccc2N)cc1	-13	·	1	36
Cc1ccc(S(=O)(=O)N(C)C[C@H]2Oc3ccc(NC(=O)Nc4ccc(C(F)(F)F)cc4)cc3CC(=O)N([C@@H](C)CO)C[C@@H]2C)cc1	16	-2	0	26
COc1ccc(S(=O)(=O)Nc2ccc3c(c2)C(=O)N([C@@H](C)CO)C[C@H](C)[C@H](CN(C)Cc2ccc(Oc4ccccc4)cc2)O3)cc1	47	40	·	123*
Cc1noc(C)c1S(=O)(=O)Nc1cccc2c1O[C@@H](CN(C)Cc1ccc(C(=O)O)cc1)[C@@H](C)CN([C@@H](C)CO)C2=O	-3	-32	0	25
CC1(C)c2ccccc2N(CCC(N)=O)C12C=Cc1c(ccc3ccccc13)O2 (stereo unspecified)	39	2	0	88*
O=C(NCc1ccco1)c1cc2nc(-c3cccs3)cc(C(F)(F)Cl)n2n1	14	·	-5	1
COc1ccc(C(=O)COc2cccc(NC(=O)c3ccccc3C)c2)cc1	12	·	0	5
C[C@H]1CN([C@@H](C)CO)C(=O)c2cccc(NC(=O)C3CCCCC3)c2O[C@H]1CN(C)Cc1ccc(Oc2ccccc2)cc1	9	-24	0	57
C[C@@H]1CN([C@@H](C)CO)C(=O)Cc2cc(NS(=O)(=O)c3ccccc3)ccc2O[C@@H]1CN(C)Cc1ccc(-c2ccccc2)cc1	0	-6	-4	34
Cc1ccc2cc3c(nc2c1)N(c1ccc(C(=O)NCc2ccco2)cc1)CC3	-25	35	-1	116*
C[C@@H]1CN([C@H](C)CO)C(=O)c2cccc(NC(=O)Nc3ccc(F)cc3)c2O[C@H]1CN(C)Cc1ccc(C(=O)Nc2ccccc2N)cc1	11	·	-3	127*
CC(C)c1ccc2c(c1)CCC1[C@](C)(C(=O)O)CCC[C@]21C (stereo partly specified)	-22	-20	0	19
CCn1c2ccccc2c2cc(NC(=O)CN(C)S(=O)(=O)c3ccccc3)ccc21	28	·	·	42
SMILES	MITF inh	Hedgehog inh	PD-1 reverse act	NOMO-1 viab
CCOC(=O)CSc1sc(C(=O)OCC)c2c1S(=O)(=O)N(C)c1ccccc1-2	12	-12	0	120*
C[C@@H]1CN([C@H](C)CO)C(=O)c2cc(NC(=O)Nc3ccc(C(F)(F)F)cc3)ccc2O[C@@H]1CN(C)Cc1ccc(C(=O)Nc2ccccc2N)cc1	-22	·	-2	102*
NC(=NC(=O)c1ccc(Cl)cc1)c1ccc(C(F)(F)F)cn1	-39	-83	-2	13
CCc1nc2sc3c(c2c2nnc(SCC(=O)Nc4ccccc4)n12)CCC3	-12	·	·	-17
CCOc1ccccc1OCC(=O)Nc1ccccc1[N+](=O)[O-]	-16	·	-1	28
COc1ccc(C(=O)CSc2n[nH]c(-c3ccccc3)n2)cc1[N+](=O)[O-]	-13	·	2	8

Bioassay records: PubChem BioAssay, Broad Institute
